Inconclusive results are not listed. Calls of active or inactive are those of the source. The calls were made as follows: active = hit-call score of the fitted dose curve at least 0.9, where 1 is the maximum; inconclusive = response in the unintended direction; inactive = score below 0.9.
What follows are compounds tested against human Dopamine Transporter (DAT), SLC6A3 (gene 6531) (UniProt Q01959) (assay: NVS_TR_hDAT: NovaScreen (NVS) Transporter Assay for human Dopamine Transporter (DAT) (AID 2283374);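 also: activity means loss of bound radioligand signal relative to DMSO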).
Procedure: NVS_TR_hDAT is a biochemical, single-readout assay that uses extracted gene-proteins in a cell-free assay. Measurements were taken 1 hour after chemical dosing in a 96-well plate.NVS_TR_hDAT is one of one assay component(s) measured or calculated from the NVS_TR_hDAT assay. It is designed to make measurements of radioligand binding, a form of binding reporter, as detected with scintillation counting signals by Filter-based radiodetection technology.Data from the assay component NVS_TR_hDAT was analyzed into 1 assay endpoint. This assay endpoint, NVS_TR_hDAT, was analyzed in the positive analysis fitting direction relative to DMSO as the negative control and baseline of activity. Using a type of binding reporter, loss-of-signal activity can be used to understand changes in the binding as they relate to the gene SLC6A3. Furthermore, this assay endpoint can be referred to as a primary readout, because the performed assay has only produced 1 assay endpoint. To generalize the intended target to other relatable targets, this assay endpoint is annotated to the transporter intended target family, where the subfamily is neurotransmitter transporter.
Binding assays used specific radioligands (tritiated, iodinated) with non-radioactive competitive displacement ligands in agonist or antagonist protocols (as indicated) and various reference compounds and inhibitors to titrate specific binding to receptors and transporters. Most enzyme assays (CYPs, kinases, phosphatases, proteases, HDACs) used recombinant protein and specific substrates (fluorescence mostly, some colorimetric and radioactive) and inhibitors, followed by a biochemical separation of substrate and product. All assays for the biochemical HTS were initially run in duplicate at a single concentration (10 uM for CYP450 assays and 25 uM for all others). […] Each assay was run with positive and negative controls, and concurrent controls on every plate. The follow-up (secondary) screen tested active chemical-pairs in concentration series, as well as a few additional assays not tested in the primary screen, some selected negative inactives, and several cases re-run in the concentration series for confirmatory purposes.

Sequence of human Dopamine Transporter (DAT), SLC6A3 (gene 6531) (Q01959 whole entry, looked up): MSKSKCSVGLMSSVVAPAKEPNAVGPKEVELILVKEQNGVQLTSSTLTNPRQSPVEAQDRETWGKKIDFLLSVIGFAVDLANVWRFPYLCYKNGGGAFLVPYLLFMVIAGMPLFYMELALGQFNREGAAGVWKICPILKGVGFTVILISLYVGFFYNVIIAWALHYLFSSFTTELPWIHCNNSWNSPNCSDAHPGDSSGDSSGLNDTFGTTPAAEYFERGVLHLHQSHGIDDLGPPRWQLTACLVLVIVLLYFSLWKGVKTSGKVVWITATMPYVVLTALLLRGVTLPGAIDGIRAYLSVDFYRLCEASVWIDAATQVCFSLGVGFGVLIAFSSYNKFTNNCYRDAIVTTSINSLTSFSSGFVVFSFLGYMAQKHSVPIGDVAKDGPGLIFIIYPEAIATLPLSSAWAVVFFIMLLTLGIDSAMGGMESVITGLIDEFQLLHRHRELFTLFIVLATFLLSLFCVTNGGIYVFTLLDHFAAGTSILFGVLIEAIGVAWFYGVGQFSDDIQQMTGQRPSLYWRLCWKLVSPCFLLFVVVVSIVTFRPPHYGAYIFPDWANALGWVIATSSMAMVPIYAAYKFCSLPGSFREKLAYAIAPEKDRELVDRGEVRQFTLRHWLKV

Row | SMILES | AC50 | outcome
1 | CC(C)N(Cc1ccccc1)C(=O)C(C)(C)C | 6.52 µM (active) | –
2 | CC(C)(C)C(O)(CCc1ccc(Cl)cc1)Cn1cncn1 (centres undefined) | 4.04 µM (active) | –
3 | CCOC(=O)[C@]1(c2ccccc2)Oc2ccccc2[C@@H]1N | 2.98 µM (active) | –
4 | CCCCCCCCn1sccc1=O | – | inactive
5 | CCC(C)c1ccc(O)cc1 (centres undefined) | 4.96 µM (active) | –
6 | O=C(N[C@H](c1ccccc1)[C@@H]1CN2CCC1CC2)c1c(Cl)ccc(C(F)(F)F)c1Cl | 23.1 µM (active) | –
7 | Nc1ccc(N=Nc2ccccc2)cc1 | 2.24 µM (active) | –
8 | Nc1ccc(Cc2ccc(N)cc2)cc1 | 9.3 µM (active) | –
9 | Cn1cc(-c2ccccc2)c(=O)c(-c2cccc(C(F)(F)F)c2)c1 | 16.5 µM (active) | –
10 | Nc1ccc(Oc2ccc(N)cc2)cc1 | 3.25 µM (active) | –
11 | [Cl-].[Cl-].[Hg+2] | 25 µM (active) | –
12 | CCC[CH2][Sn]([Cl])([CH2]CCC)[CH2]CCC | 3.59 µM (active) | –
13 | Cc1cc(N=Nc2ccccc2C)ccc1N | 17.4 µM (active) | –
14 | O=C(Oc1ccc(Br)cc1)N1CCN2CCC1CC2 | 8.54 µM (active) | –
